Results taken from PubChem BioAssay AID1159580 (chemical genetic matrix, 2015).
Several values for one entry are separate records, joined by “and”; a condition that tells them apart may be missing. Equal values may be shown once. In all, about 5,500 compounds went through this assay and about 2,000 (36%) were called active. About 18% were inconclusive and are not listed. No stated cut-off is given here; in the data, active means normalized growth mostly below about 0.91 (no sharp cut-off); inconclusive means no clear call, values can overlap the other calls; inactive means mostly above about 0.92. The list shows a part of the results.

Test: chemical genetic growth profiling, strain panel (AID 1159580);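 further: tested at 20 µM; growth read once vehicle control cultures reached saturation at 30 °C; 1 = growth at the plate median or of vehicle wells; lower values mean less growth of the strain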
Details: growth OD

Measured: normalized growth

CCN(CC)CCCC(C)Nc1ccnc2cc(Cl)ccc12 (stereo not drawn)
inactive: S. cerevisiae deletion strains, locus YJR075W, strain HOC1, active compounds read low 1.03 and 1.01 | S. cerevisiae deletion strains, locus YKL009W, strain mrt4, active compounds read low 1.03 | S. cerevisiae deletion strains, locus YKL068W, active compounds read low 1.01 | S. cerevisiae deletion strains, locus YKL085W, strain MDH1 (second series), active compounds read low 0.998 | S. cerevisiae deletion strains, locus YKL085W, strain MDH1, active compounds read low 0.998 | S. cerevisiae deletion strains, locus YKL160W, strain elf1, active compounds read low 1.03 | S. cerevisiae deletion strains, locus YKR001C, strain vps1, active compounds read low 1.01 | S. cerevisiae deletion strains, locus YKR026C, strain gcn3, active compounds read low 1.03 | S. cerevisiae deletion strains, locus YKR091W, strain srl3, active compounds read low 1.02 | S. cerevisiae deletion strains, locus YLL001W, strain dnm1, active compounds read low 1.02 | S. cerevisiae deletion strains, locus YLL026W, active compounds read low 1.01 | S. cerevisiae deletion strains, locus YLL041C, strain sdh2, active compounds read low 1.02 | S. cerevisiae deletion strains, locus YLR027C, strain aat2, active compounds read low 1.01 | S. cerevisiae deletion strains, locus YLR039C, strain RIC1, active compounds read low 1.04 | S. cerevisiae deletion strains, locus YLR058C, strain SHM2, active compounds read low 1.03 | S. cerevisiae deletion strains, locus YLR102C, strain apc9, active compounds read low 1 | S. cerevisiae deletion strains, locus YLR113W, strain HOG1, active compounds read low 0.947 | S. cerevisiae deletion strains, locus YLR221C, strain rsa3, active compounds read low 1.03 | S. cerevisiae deletion strains, locus YLR258W, strain gsy2, active compounds read low 1.01 | S. cerevisiae deletion strains, locus YLR262C, strain YPT6 (second series), active compounds read low 1.01 | S. cerevisiae deletion strains, locus YLR262C, strain YPT6, active compounds read low 1.01 | S. cerevisiae deletion strains, locus YLR268W, strain sec22, active compounds read low 0.998 | S. cerevisiae deletion strains, locus YLR320W, strain mms22, active compounds read low 1.01 | S. cerevisiae deletion strains, locus YLR330W, strain CHS5, active compounds read low 1.02 | S. cerevisiae deletion strains, locus YLR342W, strain FKS1 (second series), active compounds read low 1.03 | S. cerevisiae deletion strains, locus YLR342W, strain FKS1, active compounds read low 1.03 | S. cerevisiae deletion strains, locus YLR357W, strain rsc2, active compounds read low 1.05 | S. cerevisiae deletion strains, locus YLR370C, strain arc18, active compounds read low 1.02 | S. cerevisiae deletion strains, locus YLR371W, strain rom2, active compounds read low 1.02 | S. cerevisiae deletion strains, locus YLR384C, strain iki3, active compounds read low 1.03 | S. cerevisiae deletion strains, locus YLR418C, strain cdc73, active compounds read low 1.07 | S. cerevisiae deletion strains, locus YML016C, strain PPZ1, active compounds read low 1.01 | S. cerevisiae deletion strains, locus YML032C, strain rad52, active compounds read low 0.996 | S. cerevisiae deletion strains, locus YML120C, strain ndi1, active compounds read low 1.01 | S. cerevisiae deletion strains, locus YML124C, strain tub3, active compounds read low 1 | S. cerevisiae deletion strains, locus YMR058W, strain fet3, active compounds read low 1 | S. cerevisiae deletion strains, locus YMR078C, strain ctf18, active compounds read low 1.02 | S. cerevisiae deletion strains, locus YMR125W, strain sto1, active compounds read low 1.03 | S. cerevisiae deletion strains, locus YMR129W, active compounds read low 1.02 | S. cerevisiae deletion strains, locus YMR205C, strain PFK2, active compounds read low 1.04 | S. cerevisiae deletion strains, locus YMR223W, strain ubp8, active compounds read low 1.03 | S. cerevisiae deletion strains, locus YMR231W, strain pep5, active compounds read low 1.02 | S. cerevisiae deletion strains, locus YMR307W, strain GAS1, active compounds read low 1.04 | S. cerevisiae deletion strains, locus YNL067W, strain RPL9B, active compounds read low 1.03 | S. cerevisiae deletion strains, locus YNL071W, strain lat1, active compounds read low 1 | S. cerevisiae deletion strains, locus YNL128W, strain TEP1, active compounds read low 1.04 | S. cerevisiae deletion strains, locus YNL153C, strain GIM3, active compounds read low 1.04 | S. cerevisiae deletion strains, locus YNL175C, strain NOP13, active compounds read low 1.01 | S. cerevisiae deletion strains, locus YNL183C, strain NPR1, active compounds read low 0.918 | S. cerevisiae deletion strains, locus YNL197C, strain WHI3, active compounds read low 0.99 | S. cerevisiae deletion strains, locus YNL209W, strain ssb2, active compounds read low 1.01 | S. cerevisiae deletion strains, locus YNL224C, strain SQS1, active compounds read low 1 | S. cerevisiae deletion strains, locus YNL233W, strain BNI4, active compounds read low 1.03 | S. cerevisiae deletion strains, locus YNL248C, strain rpa49, active compounds read low 1.04 | S. cerevisiae deletion strains, locus YNL250W, strain rad50, active compounds read low 1.02 | S. cerevisiae deletion strains, locus YNL271C, strain bni1, active compounds read low 1.01 | S. cerevisiae deletion strains, locus YNL298W, strain CLA4, active compounds read low 1.01 | S. cerevisiae deletion strains, locus YNL307C, strain MCK1, active compounds read low 1.02 | S. cerevisiae deletion strains, locus YNL322C, strain KRE1 (second series), active compounds read low 1.05 | S. cerevisiae deletion strains, locus YNR049C, strain mso1, active compounds read low 1.02 | S. cerevisiae deletion strains, locus YNR052C, strain pop2, active compounds read low 1.01 | S. cerevisiae deletion strains, locus YOL006C, strain TOP1, active compounds read low 1.14 | S. cerevisiae deletion strains, locus YOL012C, strain htz1 2.16 | S. cerevisiae deletion strains, locus YOL147C, strain pex11, active compounds read low 1 | S. cerevisiae deletion strains, locus YOR001W, strain rrp6, active compounds read low 1.03 | S. cerevisiae deletion strains, locus YOR061W, strain CKA2, active compounds read low 1.01 | S. cerevisiae deletion strains, locus YOR069W, strain VPS5, active compounds read low 1.01 | S. cerevisiae deletion strains, locus YOR070C, strain gyp1, active compounds read low 1.02 | S. cerevisiae deletion strains, locus YOR080W, strain dia2, active compounds read low 1.06 | S. cerevisiae deletion strains, locus YOR083W, strain WHI5 (second series), active compounds read low 0.986 | S. cerevisiae deletion strains, locus YOR083W, strain WHI5, active compounds read low 1.02 | S. cerevisiae deletion strains, locus YOR106W, strain vam3, active compounds read low 1.03 | S. cerevisiae deletion strains, locus YOR136W, strain idh2, active compounds read low 1.01 | S. cerevisiae deletion strains, locus YOR144C, strain elg1, active compounds read low 0.993 | S. cerevisiae deletion strains, locus YOR184W, strain ser1, active compounds read low 1.03 | S. cerevisiae deletion strains, locus YOR231W, strain MKK1, active compounds read low 0.953 | S. cerevisiae deletion strains, locus YOR265W, strain rbl2, active compounds read low 1.02 | S. cerevisiae deletion strains, locus YOR270C, strain vph1, active compounds read low 1.01 | S. cerevisiae deletion strains, locus YOR290C, strain snf2, active compounds read low 1.01 | S. cerevisiae deletion strains, locus YOR316C, strain cot1, active compounds read low 1.01 | S. cerevisiae deletion strains, locus YPL051W, strain arl3, active compounds read low 1.02 | S. cerevisiae deletion strains, locus YPL055C, strain LGE1, active compounds read low 1.03 and 1.01 | S. cerevisiae deletion strains, locus YPL078C, strain atp4, active compounds read low 1.02 | S. cerevisiae deletion strains, locus YPL106C, strain sse1, active compounds read low 1.05 | S. cerevisiae deletion strains, locus YPL240C, strain hsp82, active compounds read low 1.02 | S. cerevisiae deletion strains, locus YPL241C, strain CIN2, active compounds read low 1.01 | S. cerevisiae deletion strains, locus YPL256C, strain CLN2, active compounds read low 0.945 | S. cerevisiae deletion strains, locus YPR119W, strain clb2, active compounds read low 1.01 | S. cerevisiae deletion strains, locus YPR141C, strain kar3, active compounds read low 1.01 | S. cerevisiae deletion strains, locus YPR163C, strain tif3, active compounds read low 0.999 | S. cerevisiae deletion strains, locus YPR167C, strain met16, active compounds read low 1.01 | S. cerevisiae deletion strains, strain wtn01, active compounds read low 1.03 | S. cerevisiae strains, strain wild type, active compounds read low 1.01
